KB-3-1 tox: KB-3-1 parental cell cytotoxicity | Potency, µM (series often up to 46.1 µM), most hits filed as cytotoxic | hit rate 1.4% among 400,000 | KB-3-1 viability, CellTiter-Glo ATP luminescence, 72 h | AID 1347075; note: % is set by controls: 0 for no effect and ±100 for the full control effect; nearly all actives have a fitted effect of over 60% in size
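Cytotoxicity measured as CellTiter-Glo luminescence after 72 h at 37 C. Compound titrations were pinned onto drug-naive KB-3-1 parental adenocarcinoma cells grown in DMEM with 10% FBS, and normalized data fitted to concentration-response curves.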
SW480 rerep: induces DNA re-replication in SW480 colon adenocarcinoma cells | SW480 DNA re-replication, Hoechst DNA content imaging, 48 h | hit rate 1.8% among 340,000 | AID 624297 | Potency, µM (highest dose often 46.1 µM), for inactives: at the highest dose re-replication activation, hits mostly activators; note: % of control where 0% means no effect; nearly all actives have a fitted effect of over 55% in size
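Image-based read-out: total Hoechst fluorescence of nuclei (405 nm excitation, 500-530 nm emission), with hits raising the fraction of high-intensity nuclei. SW480 colon cells incubated 48 hr with compounds at 37 C.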
HT1080 IDH1KD tx: toxicity to HT-1080 IDH1 knockdown cells (counter line) | Potency, µM (highest dose often 46.1 µM), for the others: top-dose activity, negative = toxicity, usual class: cytotoxic | AID 686971 | HT-1080 IDH1 knockdown viability, ATP luminescence, 48 h | hit rate 2% among 360,000;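 note: 0% = DMSO wells and -100% = cell-free medium wells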
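Knockdown cells (IDH1KD HT-1080) received compounds 2 h after plating at 750 cells/well and were kept 48 h at 37 °C in 5% FBS RPMI. A CellTiter-Glo luminescence read gave % activity for curve fitting.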
MCF10A rerep: inducers of DNA re-replication in MCF 10A breast cells; MCF 10A DNA re-replication, Hoechst nuclear intensity, 48 h; AID 624296; Potency, µM (top dose mostly 46.1 µM), without a hit: top-dose activity, positive = re-replication, usual class: activators; hit rate 2.9% among 350,000; note: % of control where 0% means no effect; nearly all actives have a fitted effect of over 50% in size
KB-V1 MDR tox: kills drug-selected multidrug resistant KB-V1 cells | KB-V1 MDR cells viability, CellTiter-Glo, 72 h | Potency, µM (series often up to 46.1 µM), usual class: cytotoxic | hit rate 3.4% among 400,000 | AID 1347076; note: % is set by controls: 0 for no effect and ±100 for the full control effect; nearly all actives have a fitted effect of over 60% in size
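Potencies derive from concentration-effect curves fitted to normalized luminescence (CellTiter-Glo) of KB-V1 cells treated for 72 h at 37 degrees C in phenol-red-free DMEM containing 10% FBS.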
HT1080-NT tox: kills 2HG-producing HT-1080-NT fibrosarcoma cells; AID 686970; Potency, µM (doses to about 46.1 µM), inactives show at the top dose activity, negative = less viability, actives largely listed as cytotoxic; HT-1080-NT fibrosarcoma viability, CellTiter-Glo ATP luminescence, 48 h; hit rate 1.6% among 360,000;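 note: NT is the 2HG producing partner of a matched IDH1 knockdown line; 0% = DMSO-treated cells and -100% = media-only wells without cells; nearly all actives have a fitted effect of over 55% in size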
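Viability of the 2HG-overproducing fibrosarcoma line after 48 hours of compound exposure at 37 degrees C was determined by luminescence with CellTiter-Glo, and concentration-effect curves were then fitted and categorized.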
Starred values were filed as active, the others as inactive; i = inactive; ? = inconclusive; · = no result shown; [ ] = another dose, or the depositor's remark. Only some compounds are listed: those with a hit (about 8% of all), similar ones and a draw of the others. Calls come from the whole dose curve; as a rule, active = well fitted curve in the direction sought with a large enough effect; inconclusive = small, poorly fitted or top-dose-only effect, or another doubt; inactive = no such curve, though single readings can be large; an effect the other way counts as inactive or inconclusive. Potency is the fitted concentration of half-maximal effect.

SMILES	KB-3-1 tox	SW480 rerep	HT1080 IDH1KD tx	MCF10A rerep	KB-V1 MDR tox	HT1080-NT tox
O=C(OCn1ncc(Br)c(Br)c1=O)c1ccccc1Cl	18µM*	5.6µM*	6.5µM*	7.9µM*	5.8µM*	8.2µM*
Cc1cccc(Nc2nc(-c3sc(C)nc3C)cs2)c1	?	-4%	?	13%	?	26µM*
Cc1ccc(Cn2c(C3CCCN3c3nc(-c4ccc(F)cc4)cs3)nc3cc(Cl)c(Cl)cc32)cc1 (centres undefined)	i	-2%	1%	-8%	i	-2%
Cc1ncsc1C(=O)N1N=C2/C(=C/c3ccccc3)CCCC2C1c1ccccc1 (centres undefined)	?	?	-16%	18%	21µM*	0%
COC(=O)c1cc(CSc2nnc(NC3CCCCC3)s2)oc1C	?	-1%	18µM*	25%	21µM*	-4%
COc1cc2nc(NC3CCN(C)CC3)nc(N3CCCN(C)CC3)c2cc1OC	·	·	-3%	·	·	9%
CC(C)C1C(=O)N(Cc2cn(CCC3OCCCO3)nn2)CCS(=O)(=O)N1Cc1ccc(-c2ccc(Cl)c(Cl)c2)cc1 (centres undefined)	?	·	?	·	?	16µM*
Oc1ccc(C[C@H]2CNC(=S)N2CC2CCCN2C[C@H](Cc2ccc(O)cc2)N2C[C@H](Cc3ccccc3)N(CCc3ccccc3)C2=S)cc1 (some centres undefined)	23µM*	?	-3%	19%	i	-6%
C[C@H](CO)N1C[C@H](C)[C@H](CN(C)Cc2ccncc2)Oc2ccc(NC(=O)Nc3ccc(C(F)(F)F)cc3)cc2CC1=O	6.5µM*	?	?	?	i	?
Cc1ccc(S(=O)(=O)N(CC2CO2)c2cc(Cl)ccc2Cl)cc1 (centres undefined)	?	?	23µM*	?	?	?
Cc1ccc(NC(=O)Nc2nnc(-c3ccncc3)s2)cc1C	?	3%	-2%	16µM*	?	-19%
COc1ccccc1CNC(=O)Cn1ncc2c(=O)oc3ccc(C)cc3c21	i	·	·	·	i	·
Nc1c(C(=O)Nc2ccccc2)nnn1-c1ccc2c(c1)OCCO2	i	0%	-15%	1%	?	-11%
O=C(Nc1ccc2ccccc2c1)c1ccccc1O	?	23%	23µM*	?	?	15µM*
COc1ccc(C(=O)C2CCN(CC(=O)Nc3cc(C)cc(C)c3)CC2)cc1	i	28%	-4%	?	?	-6%
O=C(O)CN1C(=O)/C(=C\c2cc(Br)ccc2OCc2ccccc2Cl)SC1=S	i	-8%	-16%	?	i	-8%
CCOC(=O)c1oc2ccc(S(=O)(=O)N3CCOCC3)cc2c1C	i	-11%	7%	-2%	i	7%
Cc1ccc(S(=O)(=O)Nc2cc(C)on2)cc1	i	-27%	4%	1%	i	6%
CC(C)(C)c1ccc(C(O)CCCN2CCC(C(O)(c3ccccc3)c3ccccc3)CC2)cc1 (centres undefined)	i	-2%	-19%	?	i	-13%
Cc1ccc(Sc2ncccc2COC(=O)Nc2c(C)cccc2C)cc1	26µM*	?	?	?	i	?
Cc1cccc(NC(=O)CN2C(=O)CCS(=O)(=O)c3ccccc32)c1C	i	8%	13%	8%	i	?
COCCCN=C1NN=C(c2cc(C)n(-c3ccccc3)c2C)CS1	i	?	13%	?	i	7%
O=C(CSc1nc(-c2ccccc2)c(-c2ccccc2)[nH]1)NCCN1C(=O)CSC1=O	3.7µM*	?	6.5µM*	?	?	4.6µM*
COc1cccc(C2CN(c3ccc(F)cc3F)N=C2c2cccs2)c1OC (centres undefined)	i	4.1µM*	-3%	?	i	-12%
Cc1nc(NCC2CCCO2)nc2c1C(=O)CC(C)C2 (centres undefined)	i	4%	11%	-1%	i	7%
SMILES	KB-3-1 tox	SW480 rerep	HT1080 IDH1KD tx	MCF10A rerep	KB-V1 MDR tox	HT1080-NT tox
CC(C)(C)c1cc(C(=O)NNc2cccc(Cl)c2)n(Cc2ccccc2)n1	?	2%	18µM*	?	?	21µM*
CC(C)OCCCNC(=O)c1cccc(NC(=O)c2ccccc2)c1	i	-1%	15%	2%	16µM*	14%
CCCCc1ccc(NC(=O)c2ccc3c(c2)CCN3S(=O)(=O)c2ccccc2)cc1	i	·	·	·	i	·
Cc1ccc(C(=O)Nc2ccc(Cc3ccncc3)cc2)cc1[N+](=O)[O-]	?	-3%	-13%	15%	5.8µM*	1%
O=C(O)c1ccc(/C=N/NC(=O)c2cc3c(ccc4ccccc43)o2)cc1	i	2%	12%	2%	i	1%
CC(=O)Nc1ccc(S(=O)(=O)N2CCSC2c2ccccc2)cc1 (centres undefined)	i	4%	-10%	2%	i	-12%
CC1(c2ccc(Cl)cc2Cl)NC(=O)N(CC(=O)N2CCN(C(=O)c3ccco3)CC2)C1=O (centres undefined)	i	-1%	3%	-4%	i	6%
CCOc1ccc(-c2cc(C(=O)OC)nc3c2c(=O)n(C)c(=O)n3C)cc1	i	?	5%	23µM*	i	7%
COc1cc(/C=N/NC(=O)c2cccnc2)ccc1OC(=O)c1cc(OC)c(OC)c(OC)c1	i	4%	?	-1%	?	?
O=C(Nc1ncccn1)c1cc([N+](=O)[O-])cc([N+](=O)[O-])c1	i	-7%	21%	?	i	12%
COc1ccc(C(=O)N2CCN(S(=O)(=O)c3ccc4c(c3)OCCO4)CC2)cc1	i	·	0%	·	i	0%
CCCCN1C(=O)C(CC(=O)NCc2cccc3ccccc23)CC(C(=O)N2CCCCCC2)=C1C (centres undefined)	?	·	-5%	·	9.2µM*	0%
Cc1nn(-c2ccccc2)c2sc(C(=O)NC3CC3)cc12	i	2%	-27%	12µM*	i	-23%
COc1cccc(-c2cnc3c(NC=O)cc(-c4ccoc4)cn23)c1	i	·	-9%	·	?	-10%
COc1ccc(C2C(C(=O)NC(C)C)c3ccccc3C(=O)N2C)cc1OC (centres undefined)	i	2%	11%	0%	i	11%
Cc1ccc(-n2nnnc2SCc2nc3sc(C)c(C)c3c(=O)[nH]2)cc1	i	-132%	0%	16%	18µM*	10%
Cc1nnc(SCc2ccc(Cl)cc2)nc1/C=C/N(C)C	i	-5%	1%	18µM*	i	7%
Cc1ccc2nc(C3CCCCC3)c(Cc3ccsc3)n2c1	?	·	?	·	16µM*	-30%
CN(C)CCCNc1ncnc2oc(-c3ccccc3)c(-c3ccccc3)c12	?	?	23µM*	?	i	?
